In PubChem BioAssay (Tox21):
Activity calls are given as the source filed them. Entries that show only a call come without a potency. Unless noted, calls come from the whole dose curve; as a rule, active = well fitted curve in the direction sought with a large enough effect in the repeat runs; inconclusive = weak or mixed curves; inactive = no such curve, though single readings can be large; an effect the other way counts as inactive or inconclusive.

Tests used:
[1] = qHTS assay to identify small molecule antagonists of the peroxisome proliferator-activated receptor gamma (PPARg) signaling pathway - cell viability counter screen (AID 743194); note: nearly all actives have a fitted effect of over 55% in size; note: potency is the fitted concentration of half-maximal effect
Procedure, shortened: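 PPARg-UAS-bla HEK293H cells were plated, rested 5 h at 37 C, then treated with compounds plus rosiglitazone (50 nM final) for 17 h at 37 C; viability was then read by CellTiter-Glo luminescence after 30 min at room temperature.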

[2] = qHTS assay for small molecule agonists of the antioxidant response element (ARE) signaling pathway (AID 743202; active = well fitted activation curve with a large enough effect in the signal ratio in the repeat runs, not every such curve was filed as active; inconclusive = weak or mixed curves, or effect the other way; inactive = no such curve, though single readings can be large or run the other way; the % refers to the signal ratio)
Procedure, shortened: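 Following a 16 h, 37 C exposure of reporter HepG2 cells (ARE-driven beta-lactamase, 2,000 cells/well) to compounds, FRET substrate was applied for 2 h at room temperature and fluorescence intensity recorded.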

[3] = qHTS assay for small molecule agonists of the antioxidant response element (ARE) signaling pathway - cell viability counter screen (AID 743203; calls by dose curve; note: nearly all actives have a fitted effect of over 55% in size)
Procedure, shortened: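 Viability counter screen: CellTiter-Glo luminescence, read after 30 min at room temperature, in ARE-bla HepG2 wells. Compound exposure lasted 16 h at 37C/5% CO2, following a 5 h pre-incubation of the cells after plating.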

[4] = qHTS assay for small molecule activators of the heat shock response signaling pathway - cell viability counter screen (AID 743209); note: nearly all actives have a fitted effect of over 50% in size
Procedure, shortened: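 Cytotoxicity counter screen run in the same wells as the heat-shock bla reporter assay: HeLa HSE-bla cells, 5 h compound exposure at 37 C, viability read by CellTiter-Glo luminescence.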

[5] = qHTS assay for small molecule activators of the heat shock response signaling pathway (AID 743210; active = well fitted activation curve with a large enough effect in the signal ratio in the repeat runs, with a control signal flat, not every such curve was filed as active; inconclusive = weak or mixed curves; the % refers to the signal ratio; note: series mostly up to about 63 µM)
Procedure, shortened: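 Heat shock element–beta-lactamase HeLa reporter cells; qHTS with compounds for 5 h at 37 C; detection by FRET substrate fluorescence after 2.5 h at RT.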

[6] = biological target: Estrogen receptor (Homo sapiens) (UniProt P03372); assay: qHTS assay to identify small molecule antagonists of the estrogen receptor alpha (ER-alpha) signaling pathway (AID 743069; active = well fitted curve in the direction sought with a large enough effect in the signal ratio in the repeat runs, not every such curve was filed as active; inconclusive = weak or mixed curves, or effect the other way; inactive = no such curve, though single readings can be large or run the other way; the % refers to the signal ratio; note: potency is the fitted concentration of half-maximal effect)
Chain of Estrogen receptor (Homo sapiens) (P03372 whole entry, looked up): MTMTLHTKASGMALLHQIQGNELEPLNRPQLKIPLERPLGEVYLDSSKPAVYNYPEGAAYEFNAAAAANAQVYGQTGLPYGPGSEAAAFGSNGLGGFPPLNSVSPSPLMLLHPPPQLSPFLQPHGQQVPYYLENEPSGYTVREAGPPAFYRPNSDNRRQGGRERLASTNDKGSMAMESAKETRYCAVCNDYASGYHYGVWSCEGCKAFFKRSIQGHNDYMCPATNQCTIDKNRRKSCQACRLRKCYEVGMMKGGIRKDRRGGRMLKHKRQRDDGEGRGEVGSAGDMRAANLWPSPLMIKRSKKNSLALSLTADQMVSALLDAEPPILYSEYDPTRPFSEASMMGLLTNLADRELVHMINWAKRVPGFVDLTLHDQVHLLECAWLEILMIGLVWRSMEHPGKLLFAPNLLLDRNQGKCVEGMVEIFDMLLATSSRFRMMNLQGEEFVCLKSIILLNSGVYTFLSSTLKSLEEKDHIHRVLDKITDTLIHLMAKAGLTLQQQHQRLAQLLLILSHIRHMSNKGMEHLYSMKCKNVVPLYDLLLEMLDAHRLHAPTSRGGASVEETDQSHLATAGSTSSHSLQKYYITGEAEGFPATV
Procedure, shortened: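 A 17beta-estradiol challenge was applied right after compound transfer to ER-alpha-UAS-bla HEK293 cells previously kept in charcoal-stripped serum. Plates stood 18 hr at 37C and 5% CO2; fluorescence was read following 2 hr FRET substrate loading at room temperature.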

[7] = qHTS assay to identify small molecule antagonists of the estrogen receptor alpha (ER-alpha) signaling pathway - cell viability counter screen (AID 743074; calls by dose curve;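 note: HEK293 cells carrying ER-alpha-UAS-bla reporter stimulated with 17beta-estradiol; nearly all actives have a fitted effect of over 45% in size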)
[8] = biological target: Estrogen receptor (Homo sapiens) (UniProt P03372); assay: qHTS assay to identify small molecule agonists of the estrogen receptor alpha (ER-alpha) signaling pathway (AID 743075; calls by dose curve;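 note: HEK293 GripTite cells with ER-alpha and UAS-driven beta-lactamase reporter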)
[9] = biological target: Estrogen receptor (Homo sapiens) (UniProt P03372); assay: qHTS assay to identify small molecule agonists of the estrogen receptor alpha (ER-alpha) signaling pathway using the BG1 cell line (AID 743079); note: nearly all actives have a fitted effect of over 20% in size
[10] = qHTS assay to identify small molecule antagonists of the estrogen receptor alpha (ER-alpha) signaling pathway using the BG1 cell line (AID 743080; calls by dose curve; note: series mostly up to about 70 µM; nearly all actives have a fitted effect of over 25% in size)
Procedure, shortened: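 Antagonist mode: compounds in DMSO were pinned onto BG1-Luc-4E2 cells alongside 17beta-estradiol agonist, incubated 21.5 h, and ERE-driven luciferase measured with ONE-Glo. Cytotoxicity was multiplexed using CellTiter-Fluor fluorescence.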

[11] = qHTS assay to identify small molecule antagonists of the estrogen receptor alpha (ER-alpha) signaling pathway using the BG1 cell line - cell viability counter screen (AID 743081);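 note: compound given together with 17beta-estradiol as the ER stimulus; series mostly up to about 70 µM; nearly all actives have a fitted effect of over 45% in size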
Aromatase (Homo sapiens) = Aromatase (Homo sapiens) (UniProt P11511); assay: qHTS assay to identify aromatase inhibitors (AID 743083); note: nearly all actives have a fitted effect of over 55% in size; note: potency is the fitted concentration of half-maximal effect
Chain of Aromatase (Homo sapiens) (P11511 whole entry, looked up): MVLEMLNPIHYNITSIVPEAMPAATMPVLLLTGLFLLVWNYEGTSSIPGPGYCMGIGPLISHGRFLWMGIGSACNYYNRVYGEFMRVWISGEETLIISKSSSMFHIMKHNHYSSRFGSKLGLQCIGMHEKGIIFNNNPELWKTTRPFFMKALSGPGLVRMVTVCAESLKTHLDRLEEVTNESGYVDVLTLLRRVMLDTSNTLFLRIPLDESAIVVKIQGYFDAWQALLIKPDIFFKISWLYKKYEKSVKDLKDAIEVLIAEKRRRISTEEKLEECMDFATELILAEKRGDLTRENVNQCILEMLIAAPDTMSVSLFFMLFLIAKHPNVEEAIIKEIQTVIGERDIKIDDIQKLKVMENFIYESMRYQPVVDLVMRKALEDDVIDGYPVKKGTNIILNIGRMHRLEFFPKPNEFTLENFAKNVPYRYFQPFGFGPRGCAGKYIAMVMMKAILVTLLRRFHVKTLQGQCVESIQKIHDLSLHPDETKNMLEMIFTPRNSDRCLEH

[12] = qHTS assay to identify aromatase inhibitors - cell viability counter screen (AID 743084);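 note: cells stimulated with testosterone during compound exposure; nearly all actives have a fitted effect of over 55% in size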
[13] = biological target: Aryl hydrocarbon receptor (Homo sapiens) (UniProt P35869); assay: qHTS assay to identify small molecule that activate the aryl hydrocarbon receptor (AhR) signaling pathway (AID 743085);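 note: HG2L7.5c1 human HepG2 liver cells with stably integrated DRE-driven firefly reporter; series mostly up to about 70 µM; nearly all actives have a fitted effect of over 15% in size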
Chain of Aryl hydrocarbon receptor (Homo sapiens) (P35869 whole entry, looked up): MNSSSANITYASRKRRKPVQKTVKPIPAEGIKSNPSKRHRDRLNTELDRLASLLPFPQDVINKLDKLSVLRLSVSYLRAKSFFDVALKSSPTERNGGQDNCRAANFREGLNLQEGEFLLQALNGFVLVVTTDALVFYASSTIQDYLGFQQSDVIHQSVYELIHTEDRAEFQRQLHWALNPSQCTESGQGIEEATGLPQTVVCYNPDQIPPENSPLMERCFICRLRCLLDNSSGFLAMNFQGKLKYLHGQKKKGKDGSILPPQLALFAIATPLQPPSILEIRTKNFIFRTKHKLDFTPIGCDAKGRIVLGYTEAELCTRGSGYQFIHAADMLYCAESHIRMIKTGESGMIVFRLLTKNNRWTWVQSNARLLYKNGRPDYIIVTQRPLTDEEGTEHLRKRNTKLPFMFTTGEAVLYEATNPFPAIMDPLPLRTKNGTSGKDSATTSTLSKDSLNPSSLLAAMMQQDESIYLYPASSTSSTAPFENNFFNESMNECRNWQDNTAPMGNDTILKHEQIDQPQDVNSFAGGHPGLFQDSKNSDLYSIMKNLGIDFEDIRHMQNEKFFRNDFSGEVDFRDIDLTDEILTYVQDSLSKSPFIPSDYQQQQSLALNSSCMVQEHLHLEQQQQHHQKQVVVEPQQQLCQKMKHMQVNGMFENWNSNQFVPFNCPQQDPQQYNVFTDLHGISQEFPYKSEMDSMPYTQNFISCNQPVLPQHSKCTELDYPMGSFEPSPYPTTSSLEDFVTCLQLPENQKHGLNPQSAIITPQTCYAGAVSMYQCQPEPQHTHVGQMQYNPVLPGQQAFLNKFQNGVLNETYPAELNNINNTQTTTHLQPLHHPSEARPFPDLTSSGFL
Procedure, shortened: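 Steps: seed HepG2-AhR-luc cells; allow 5 h at 37C; pin-transfer test compound or vehicle; incubate 24 h at 37C; add viability dye (30 min, 37C) and read fluorescence; add luciferase substrate (30 min, RT) and read luminescence.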

[14] = qHTS assay to identify small molecule that activate the aryl hydrocarbon receptor (AhR) signaling pathway - cell viability counter screen (AID 743086);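 note: HepG2 liver cells carrying the AhR DRE luciferase reporter; series mostly up to about 70 µM; nearly all actives have a fitted effect of over 45% in size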
Procedure, shortened: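 HepG2-AhR-luc (HG2L7.5c1) cells, 4000/well, were preincubated 5 h at 37C, exposed to compound in qHTS format for 24 hr at 37C, then given CellTiter-Fluor for 30 min; viability was read as fluorescence in the reporter wells.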

[15] = biological target: Peroxisome proliferator-activated receptor gamma (Homo sapiens) (UniProt P37231); assay: qHTS assay to identify small molecule agonists of the peroxisome proliferator-activated receptor gamma (PPARg) signaling pathway (AID 743094; active = well fitted activation curve with a large enough effect in the signal ratio in the repeat runs, not every such curve was filed as active; inconclusive = weak or mixed curves, or effect the other way; inactive = no such curve, though single readings can be large or run the other way; the % refers to the signal ratio)
Chain of Peroxisome proliferator-activated receptor gamma (Homo sapiens) (P37231 whole entry, looked up): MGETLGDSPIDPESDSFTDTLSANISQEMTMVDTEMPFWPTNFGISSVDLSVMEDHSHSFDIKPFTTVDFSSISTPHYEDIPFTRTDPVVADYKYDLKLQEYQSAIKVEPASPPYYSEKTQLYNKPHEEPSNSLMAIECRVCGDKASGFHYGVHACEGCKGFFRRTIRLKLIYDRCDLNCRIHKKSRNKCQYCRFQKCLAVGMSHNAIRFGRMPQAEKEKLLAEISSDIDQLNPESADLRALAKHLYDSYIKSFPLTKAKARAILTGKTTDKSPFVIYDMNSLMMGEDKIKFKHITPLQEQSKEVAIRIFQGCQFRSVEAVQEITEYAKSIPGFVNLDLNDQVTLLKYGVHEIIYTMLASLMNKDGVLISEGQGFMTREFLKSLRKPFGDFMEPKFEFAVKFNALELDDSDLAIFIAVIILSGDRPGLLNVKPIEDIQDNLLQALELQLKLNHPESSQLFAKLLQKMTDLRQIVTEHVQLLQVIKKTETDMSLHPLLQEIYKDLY
Procedure, shortened: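 Agonist activity was taken from a beta-lactamase reporter (FRET substrate, 1 h at room temperature) in HEK293H cells carrying a PPARg UAS-bla construct. Compounds in DMSO were incubated 17 h at 37C after a 5 h cell pre-incubation.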

[16] = biological target: Peroxisome proliferator-activated receptor gamma (Homo sapiens) (UniProt P37231); assay: qHTS assay to identify small molecule antagonists of the peroxisome proliferator-activated receptor gamma (PPARg) signaling pathway (AID 743191; calls by dose curve; note: series mostly up to about 63 µM; nearly all actives have a fitted effect of over 30% in size)
Procedure, shortened: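 GeneBLAzer PPARg UAS-bla HEK293H cells carrying a UAS-driven beta-lactamase reporter were plated at 3000 cells/well, preincubated 5 h at 37C, then given compound for 17 h at 37C; LiveBLAzer B/G FRET substrate was read after 1 h at room temperature.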

[17] = test system: thyroid hormone receptor (rat, GH3 cells); assay: qHTS assay to identify small molecule agonists of the thyroid receptor (TR) signaling pathway (AID 743066; calls by dose curve; note: potency is the fitted concentration of half-maximal effect)
[18] = qHTS assay to identify small molecule antagonists of the thyroid receptor (TR) signaling pathway (AID 743065); note: nearly all actives have a fitted effect of over 55% in size; note: potency is the fitted concentration of half-maximal effect
Procedure, shortened: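 GH3.TRE-Luc rat pituitary cells carrying two TR response elements driving luciferase were plated for 4 h, given compound plus 1 nM T3 (final), and incubated 23.5 h at 37 C. ONE-Glo luminescence measured reporter inhibition; CellTiter-Fluor fluorescence tracked cytotoxicity.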

Row | Compound | Potency [1] | Potency [2] | outcome [3] | outcome [4] | outcome [5] | Potency [6] | outcome [7] | Potency [8] | Potency [9] | Potency [10] | outcome [11] | Potency (Aromatase (Homo sapiens)) | Potency [12] | Potency [13] | Potency [14] | outcome [15] | outcome [16] | Potency [17] | Potency [18]
1 | O=C(CCOCCOCCOCCOCCC(=O)Nc1c(I)cc(I)c(C(=O)O)c1I)Nc1c(I)cc(I)c(C(=O)O)c1I | inactive | inactive | inactive | inactive | inactive | – | – | – | – | – | – | – | – | – | – | – | – | – | –
2 | COc1ccc2cc(C=O)ccc2c1 | – | inactive | – | inactive | inactive | – | – | – | – | – | – | – | – | – | – | – | – | – | –
3 | Nc1[nH]c(=O)ncc1F | – | inactive | inactive | inactive | inactive | inactive | inactive | inactive | inactive | inactive | inactive | inactive | inactive | inactive | inactive | inactive | inactive | – | –
4 | O=C(O)Cc1cc(I)c(Oc2cc(I)c(O)c(I)c2)c(I)c1 | 19.1 µM (active) | – | – | inactive | – | 15.2 µM [inconclusive] (active) | inactive | inactive | – | inactive | inactive | inactive | inactive | inactive | inactive | – | – | 0.003 µM (active) | –
5 | N[C@@H](CS)C(=O)O | – | inactive | inactive | inactive | inactive | – | inactive | – | – | – | inactive | inactive | inactive | inactive | inactive | inactive | – | inactive | inactive
6 | CN(C)C(=O)C(CCN1CCC(O)(c2ccc(Cl)cc2)CC1)(c1ccccc1)c1ccccc1 | – | – | – | inactive | inactive | – | – | inactive | – | – | – | 26.6 µM (active) | – | inactive | – | – | – | – | 8.41 µM (active)
7 | CO | inactive | inactive | inactive | inactive | inactive | – | inactive | – | – | – | inactive | inactive | inactive | inactive | inactive | – | – | inactive | inactive
8 | CSc1nc(NC2CC2)nc(NC(C)(C)C)n1 | inactive | – | inactive | inactive | – | – | inactive | – | – | – | inactive | inactive | inactive | – | – | inactive | inactive | inactive | –
9 | CNC(=O)c1c(I)c(NC(=O)CCCCC(=O)Nc2c(I)c(C(=O)O)c(I)c(C(=O)NC)c2I)c(I)c(C(=O)O)c1I | inactive | inactive | inactive | inactive | inactive | – | – | – | – | – | – | – | – | – | – | – | inactive | – | –
10 | CN(C)CCOC(c1ccc(Cl)cc1)c1ccccn1 (configuration not stated) | inactive | – | – | inactive | inactive | inactive | inactive | inactive | inactive | inactive | inactive | – | inactive | inactive | inactive | inactive | – | inactive | –
11 | Cc1nccn1CC1CCc2c(c3ccccc3n2C)C1=O (configuration not stated) | – | inactive | inactive | inactive | inactive | inactive | inactive | inactive | inactive | inactive | inactive | inactive | inactive | inactive | inactive | inactive | – | inactive | –
12 | CCCCC1CCCCC(=O)O1 (configuration not stated) | inactive | – | – | inactive | – | inactive | inactive | inactive | inactive | inactive | inactive | inactive | inactive | inactive | inactive | – | inactive | – | inactive
13 | CC1(C)OC(=O)Nc2ccc(Br)cc21 | inactive | inactive | inactive | – | inactive | – | – | – | – | – | – | – | – | – | – | – | – | – | –
14 | NS(=O)(=O)c1cc(C2(O)NC(=O)c3ccccc32)ccc1Cl (configuration not stated) | – | inactive | – | inactive | inactive | – | inactive | – | – | – | inactive | inactive | inactive | inactive | – | inactive | – | inactive | inactive
15 | CCC(=O)c1cccc(Cl)c1 | – | inactive | inactive | inactive | inactive | – | inactive | – | – | – | inactive | inactive | inactive | inactive | inactive | inactive | – | inactive | inactive
16 | CC(=O)c1ccc(C)cc1 | – | inactive | – | inactive | inactive | inactive | inactive | inactive | inactive | inactive | inactive | inactive | inactive | inactive | inactive | inactive | – | – | –
17 | CCOC(=O)[C@H](CCc1ccccc1)N[C@@H](C)C(=O)N1CCC[C@H]1C(=O)O | – | – | inactive | inactive | inactive | – | inactive | – | – | – | inactive | inactive | inactive | inactive | – | inactive | – | inactive | inactive
18 | O=C(O)C1CCC1 | inactive | inactive | inactive | inactive | inactive | – | – | – | – | – | – | – | – | – | – | – | inactive | – | –
